Laboratory results reported in PubChem BioAssay AID1220 (Sanford-Burnham Center for Chemical Genomics, 2008).
In all, about 190,000 compounds went through this assay and about 1,300 (0.68%) were called active. What follows is part of a selection rich in actives, with near analogues and random picks from the rest. Values without a mark were called inactive. Rule as the data show it: active = inhibition above about 50%; inactive = the rest.

These compounds were tested against Mannose-6-phosphate isomerase (Homo sapiens) (UniProt P34949) (assay: human PMI inhibitors, high substrate, primary screen, biochemical, fluorescence intensity, high mannose 6-phosphate (AID 1220)). Conditions: recombinant PMI enzyme, coupled fluorescence intensity; at 20 µM; active compounds read high.
Mannose-6-phosphate isomerase (Homo sapiens), sequence (P34949 whole entry, looked up): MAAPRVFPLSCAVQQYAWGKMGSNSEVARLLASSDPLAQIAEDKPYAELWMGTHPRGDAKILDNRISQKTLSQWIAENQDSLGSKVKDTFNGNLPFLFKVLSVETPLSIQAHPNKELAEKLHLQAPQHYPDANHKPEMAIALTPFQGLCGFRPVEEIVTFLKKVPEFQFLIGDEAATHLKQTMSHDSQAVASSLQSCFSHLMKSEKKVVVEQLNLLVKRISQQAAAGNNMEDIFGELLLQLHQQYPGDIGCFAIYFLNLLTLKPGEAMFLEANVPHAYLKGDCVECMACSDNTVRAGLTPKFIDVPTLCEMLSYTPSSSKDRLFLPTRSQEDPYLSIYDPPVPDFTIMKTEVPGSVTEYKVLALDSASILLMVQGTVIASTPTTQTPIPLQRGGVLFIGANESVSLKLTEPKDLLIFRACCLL

SMILES	inhibition
Cc1ccc(NC(=S)Nc2cccc3cnccc23)c(C)c1	25.7%
CC(=O)NCCc1ccc(S(=O)(=O)N2CCOCC2)cc1	-2.7%
Oc1ccc(-c2csc(-c3c[nH]c4ccccc34)n2)c(O)c1	-4.2%
NC(=O)NC(=O)CC1S/C(=N/N=C/c2ccccc2)NC1=O (centres undefined)	-2%
CCC(=O)NC(/C=C/c1ccccc1)c1cc([N+](=O)[O-])c2cccnc2c1O (centres undefined)	46.8%
CCN(CC)c1ccc(/C=N/N2C(=O)c3ccccc3C2=O)c(O)c1	-18.7%
C/C(CCc1ccco1)=N\NC(=O)CNc1c(Br)cc(Br)cc1Br	-2.7%
CCOC(=O)N/N=C/c1ccc(N(CC)CC)cc1O	53.3% (active)
CCC(=O)Nc1cccc(C(=O)/C=C/c2ccc(F)cc2)c1	9.5%
O=C1c2ccccc2C(Nc2ccc3c(c2)OCCO3)N1Cc1ccco1 (centres undefined)	0.2%
CCC/C=N/NC(=O)c1cc(-c2ccccc2)nc2ccccc12	-2.1%
CN(C)c1ccc(NC(=O)Nc2cccc3ccccc23)cc1	25.8%
CN(C)N1C(N)=C(C#N)C(c2cccs2)C2=C1CCCC2=O (centres undefined)	33.2%
CSc1ccccc1NC(=O)COc1ccc(Cl)cc1	3.4%
Cc1ccccc1/C=N\NC(=O)c1ccccc1-n1cccc1	15.6%
Cn1c(/C(C#N)=C/c2ccncc2)nc2ccccc21	30.7%
Cc1cccc(NCc2ccccc2O)c1C	25.8%
CC1CCN(c2ccccc2N)CC1	2%
C=CCOC(=O)C1=C[C@@H](c2ccc3c(c2)OCO3)C[C@@H](OCc2ccc(CO)cc2)O1	20%
CCOC(=O)c1c(C)c(C(=O)NCc2ccccn2)c(C)n1CC	12.2%
Cc1noc(C)c1S(=O)(=O)Nc1ccc(C(=O)NCCc2ccccc2)cc1	3.4%
Cc1c(Cc2ccccc2)sc(/N=C/c2c(O)ccc3ccccc23)c1C(N)=O	29.8%

SMILES	inhibition
O=C(CCNC(=O)Cn1ccc2ccccc2c1=O)NCCCN1CCN(c2ccc(F)cc2)CC1	-5.7%
O=C1c2cccc3cccc(c23)C(=O)N1Cc1ccco1	-4.4%
CCCn1c(CNc2ccccc2O)nc2ccccc21	34.6%
CCc1ccccc1NC(=O)c1onc(C)c1Cl	-3.2%
COc1cc(N)c(Cc2nccc3cc(OC)c(OC)cc23)cc1OC	56.4% (active)
CCNC(=S)Nc1scc(-c2ccccc2)c1C(=O)OCC	52.2% (active)
CCOc1c(OC(C)=O)ccc(/C=C/c2ccc3cccc(OC)c3n2)c1[N+](=O)[O-]	11.3%
Cc1[nH][nH]c(=O)c1C(c1c(C)[nH][nH]c1=O)c1cn(Cc2ccc(F)cc2)c2ccccc12	57.2% (active)
CCOc1ccccc1-c1nc(-c2ccc(NC(=O)Cc3ccc(OC)cc3)cc2)no1	-5.8%
CNc1oc(-c2ccc(Cl)cc2)nc1C#N	0.9%
O=S(=O)(NCc1ccc2c(c1)OCO2)c1cccc(S(=O)(=O)N2CCOCC2)c1	52.5% (active)
CCCCC(=O)NC(c1ccco1)c1c(O)ccc2ccccc12 (centres undefined)	30.3%
O=C(CN1C(=O)c2cccc3cccc(c23)C1=O)N1CCN(c2ccccn2)CC1	-1.5%
O=C(O)/C(=C\c1ccc(Cl)c([N+](=O)[O-])c1)c1ccc(S(=O)(=O)N2CCCCC2)s1	57% (active)
CCNC(=O)Nc1ccccc1C(=O)OC	-5.5%
O=C(Nc1ccccc1)c1ccc(NCCN2CCOCC2)c(S(=O)(=O)N2CCOCC2)c1	1.4%
COc1cc(C(=O)NCCC(=O)N2CCN(C)CC2)cc(OC)c1OC	-1%
COC(=O)c1ccc2c(=O)n(CC3CCCO3)c(SCC(=O)NCCc3ccc(S(N)(=O)=O)cc3)nc2c1 (centres undefined)	-2.9%
O=C(c1cccc2cccc(O)c12)N1CCCCC1	63.7% (active)
CCOC(=O)/C(C#N)=C1/SC(CC)C(=O)N1c1ccc(C)cc1 (centres undefined)	-25%
Cn1cccc1C(=O)C(=O)Nc1ccc(Cl)cc1	-0.1%
COc1ccc(NC(=O)c2cccc(S(=O)(=O)N3CCOCC3)c2)cn1	-1.9%

SMILES	inhibition
Cc1ccc(C(=O)NCCCNc2ccccc2[N+](=O)[O-])cc1	1.8%
CC(C)Cn1c(N2CCN(CC(=O)Nc3ccc(Cl)cc3)CC2)nc2ccccc21	13.8%
Brc1ccc(-c2ccc(/C=N/Nc3nc(N4CCOCC4)nc(N4CCOCC4)n3)o2)cc1	5.4%
CC1=C(C#N)c2nc(N)c(C#N)c(C)c2/C1=C\c1ccc(-c2ccccc2C(=O)O)o1	10.6%
CCN1C(=O)N(C)C2(c3ccccc3)N(C)C(=O)N(C)C12c1ccccc1 (centres undefined)	12.7%
O=c1c2ccccc2c2ccccc2c(=O)n1-c1ccccc1	-1.1%
COc1ccc(NC(=O)C2CCN(C(=O)NCc3ccccc3)CC2)cc1	13%
Cc1cc(C)cc(NC(=S)NCC2CCN(C(C)c3ccccc3)C2)c1 (centres undefined)	-1.3%
CCN(CC)c1ccc(NC(=S)NC(=O)Cc2ccccc2)cc1	50.1% (active)
COc1cc(C(=O)O/N=C2\CCCc3c2ccc(OC)c3[N+](=O)[O-])cc(OC)c1OC	13.8%
CCC(C)NCCOCCOc1ccc(C)cc1Br (centres undefined)	0.7%
Cn1c(-c2ccccc2)cc(=O)c2ccccc21	2%
O=C(CCNC(=O)Cn1ccc2ccccc2c1=O)NCCCN1CCN(c2ccccc2F)CC1	54.6% (active)
Cc1sc(NC(=O)CCCC(=O)O)c(C(N)=O)c1-c1ccccc1	-5.5%
O=C(Nc1ccccc1)C1=C[C@H](c2ccc(Br)cc2)C[C@H](OCc2ccc(CO)cc2)O1	13.9%
CC1CCCCC1NCc1cccc([N+](=O)[O-])c1 (centres undefined)	2.2%
O=C(O)COc1ccc(/C=N/NC(=O)C2CCCN2S(=O)(=O)c2ccc(Cl)cc2)cc1 (centres undefined)	-3.5%
Cc1ccc(C)c(NC(=O)CCC(=O)NNC(=O)C(c2ccccc2)c2ccccc2)c1	-16.3%
CCOc1ccc(-c2csc(NC(=O)CSC3=NC(=O)CN3C(C)=O)n2)c2ccccc12	14.8%
COc1ccc(NC(=S)N(CCN2CCOCC2)Cc2cc3cc4c(cc3[nH]c2=O)OCO4)cc1	14.7%
